Screening data deposited in PubChem BioAssay by National Center for Advancing Translational Sciences (NCATS).
Many of the other results were omitted from the sample, so hits are more common in it than they were.
BRCT inh red = inhibitors of human BRCA1 BRCT-phosphoprotein interaction (red fluorophore). actives 0.03% (n = 75,000). BRCT-phosphopeptide binding, red fluorescence polarization. P38398. Potency, µM (top dose mostly 76.9 µM), without a hit: top-dose activity change, negative = inhibition, most hits filed as inhibitors; further: on the % scale 0 is the no-effect control and ±100 the full control effect
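Fluorescence polarization: 100 nM His-tagged BRCA1 BRCT with 100 nM TAMRA-labelled phospho-BACH1 decapeptide, phosphate buffer pH 7.3 with 150 mM NaCl, DTT, 0.01% Tween 20; 12 min RT. Binding inhibition seen as FP decrease.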
BRCT inh green = blocks human BRCA1 BRCT binding to phosphopeptide, green readout; BRCA1 BRCT-phosphopeptide binding, green fluorescence polarization; Potency, µM (highest dose often 76.9 µM), for inactives: at the highest dose activity change, negative = inhibition, hits mostly inhibitors; actives 0.05% (n = 75,000);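 further: potency means the concentration at half of the fitted maximal effect; plate controls were peptide without protein for full effect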
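Compounds were incubated for 12 min at room temperature with a complex of 100 nM fluorescein-tagged pBACH1 decapeptide and 250 nM His-tagged BRCT protein. Buffer was phosphate pH 7.3 with EDTA, DTT and Tween 20. Disruption of binding lowers the polarization signal.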
YjeE inh = YjeE (TsaE) inhibition, E. coli; Potency, µM; P0AF67; purified YjeE enzyme, qHTS inhibition assay; actives 0.05% (n = 71,000)
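Purified YjeE (10 uM) with BODIPY Texas Red-labeled ADP probe (2 uM); compounds pin-transferred, 15 min at room temperature. Binding inhibition read as decreased fluorescence polarization; ADP titration as control.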
Pol III holo inh = DNA polymerase III holoenzyme inhibition; Potency, µM (titrated, usually from 57.1 µM), for inactives: at the highest dose activity change, negative = inhibition; actives 0.25% (n = 71,000); reconstituted DNA polymerase III holoenzyme replication, biochemical; further: potency means the concentration at half of the fitted maximal effect; on the % scale 0 is the no-effect control and ±100 the full control effect
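Reconstituted *E. coli* holoenzyme (0.35 nM Pol III, 1 nM beta, 154 nM SSB, 2 nM primase) was preincubated with compound for 15 min at RT. Synthesis on 1.4 nM ssM13Gori ran 35 min, then was stopped with PicoGreen/EDTA and read as dsDNA fluorescence.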
15-hLO inh = 15-hLO (ALOX15) enzyme inhibition; purified 15hLO-1, xylenol orange hydroperoxide absorbance; P16050; Potency, µM (highest dose often 57.1 µM), without a hit: top-dose activity change, negative = inhibition, most hits filed as inhibitors; AID 887; actives 1.4% (n = 74,000); further: potency means the concentration at half of the fitted maximal effect; on the % scale 0 is the no-effect control and ±100 the full control effect; nearly all actives have a fitted effect of over 55% in size
Target sequence (P16050 whole entry, looked up): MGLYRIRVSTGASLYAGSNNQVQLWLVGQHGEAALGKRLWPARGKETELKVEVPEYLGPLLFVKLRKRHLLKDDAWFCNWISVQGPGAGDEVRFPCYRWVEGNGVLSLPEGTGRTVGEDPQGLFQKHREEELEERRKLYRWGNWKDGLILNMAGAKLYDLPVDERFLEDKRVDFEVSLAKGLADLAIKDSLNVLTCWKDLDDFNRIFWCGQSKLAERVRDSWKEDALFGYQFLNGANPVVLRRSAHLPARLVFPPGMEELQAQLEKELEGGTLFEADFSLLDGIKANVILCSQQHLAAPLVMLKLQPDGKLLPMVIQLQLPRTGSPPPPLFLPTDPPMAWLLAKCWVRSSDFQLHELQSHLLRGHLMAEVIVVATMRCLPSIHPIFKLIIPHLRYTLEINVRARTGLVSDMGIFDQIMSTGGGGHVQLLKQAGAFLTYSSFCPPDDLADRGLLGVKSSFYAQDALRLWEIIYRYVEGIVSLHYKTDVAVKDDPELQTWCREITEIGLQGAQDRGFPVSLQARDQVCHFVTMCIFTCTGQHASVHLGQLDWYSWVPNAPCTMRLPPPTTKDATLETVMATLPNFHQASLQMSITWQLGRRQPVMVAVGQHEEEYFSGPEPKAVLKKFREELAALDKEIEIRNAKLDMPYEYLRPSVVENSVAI
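Inhibition is scored from a chromogenic endpoint. After 15 min enzyme-compound contact, arachidonic acid (50 uM final) reacts 6 min with 40 nM 15hLO-1 at room temperature, then Fe-XO reagent is added for 30 min and absorbance ratio recorded.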
ALOX15B inhib = 15-hLO-2 (ALOX15B) enzyme inhibition. Potency, µM (titrated, usually from 57.1 µM), for inactives: at the highest dose activity change, negative = inhibition, most hits filed as inhibitors. actives 0.56% (n = 110,000). O15296. purified 15hLO-2, xylenol orange hydroperoxide absorbance; further: potency means the concentration at half of the fitted maximal effect; on the % scale 0 is the no-effect control and ±100 the full control effect; nearly all actives have a fitted effect of over 60% in size
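Purified human 15hLO-2 (50 nM final) preincubated with compounds 15 min at room temperature in 25 mM Hepes pH 7.5, 0.01% Triton X-100, then 45 uM arachidonic acid added for 90 min; hydroperoxide detected via ferrous/xylenol orange, 573/405 nm absorbance ratio.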
Numbers without * were called inactive; i = inactive; ? = inconclusive; · = not tested or not shown; ! = a repeat was not active; [ ] = dose if it differs, or a comment. The call rests on the fitted dose curve; in most records, active means well fitted curve in the direction sought with a large enough effect; inconclusive means small, poorly fitted or top-dose-only effect, or another doubt; inactive means no such curve, though single readings can be large; an effect the other way counts as inactive or inconclusive.

SMILES	BRCT inh red	BRCT inh green	YjeE inh	Pol III holo inh	15-hLO inh	ALOX15B inhib
N#C/C(=C/c1ccc(N2CCCCCC2)o1)c1ccc(F)cc1	0%	10%	i	-4%	?	·
O=C1NC(c2ccco2)Nc2ccccc21 (stereo not drawn)	-1%	-2%	i	-8%	-16%	4%
COc1ccc(-c2coc3c(O)c(OC)ccc3c2=O)cc1	1%	-1%	·	·	-2%	-9%
CC(=O)O[C@H]1C(=O)[C@]2(C)[C@H]([C@H](OC(=O)c3ccccc3)[C@@]3(O)C[C@H](OC(=O)[C@@H](O)[C@@H](NC(=O)c4ccccc4)c4ccccc4)C(C)=C1C3(C)C)[C@]1(OC(C)=O)CO[C@@H]1C[C@@H]2O	·	·	i	-6%	·	·
Oc1cc(O)c2c(c1)O[C@@H](c1ccc(O)c(O)c1)[C@H](O[C@@]1(c3cc(O)c(O)c(O)c3)Oc3cc(O)cc(O)c3[C@H](O)[C@@H]1O)C2	2%[15.4 µM]	-1%[15.4 µM]	i	1µM*	1µM*	?
Nc1ccccc1S[C@@H](C[N+](=O)[O-])c1ccc2c(c1)OCO2	0%[15.4 µM]	1%[15.4 µM]	i	-12%[11.4 µM]	2.5µM*	-19%[11.4 µM]
COc1cc2c(cc1OC)-c1nnc(-c3cccs3)n1C(C)(C)C2	0%	0%	i	-3%	-7%	·
COc1cc(C2CC(=O)N3CN(c4ccccc4C)CSC3=C2C#N)cc(OC)c1OC (stereo not drawn)	0%	3%	i	-4%	4µM*	?
COc1ccc(OC)c(N=c2ssnc2Cl)c1	·	·	·	·	·	25µM*
CCOC(=O)C(C(C)=O)c1c(Br)c(O)c(O)c2c(C(=O)c3ccc(C)cc3)coc12 (stereo not drawn)	0%	2%	i	6%	2µM*	?
CC(/C=C1\N=C(SCc2ccccc2Cl)SC1=O)=C\c1ccccc1	·	·	·	·	·	25µM*
O=C(NCCN1CCOCC1)c1cc(-c2ccc(O)cc2)on1	0%	1%	i	-13%	5%	·
Cc1cc(C)n2nc(SCc3ncc(-c4ccccc4)o3)nc2n1	-2%	2%	i	-9%	-12%	-3%
Cc1ccc(C(=O)[C@@H]2[C@@H]3[C@@H](C(=O)[C@@H]4OC[C@H]3O4)[C@@H]3C=Cc4ccccc4N23)cc1	·	·	i	-3%	·	·
Nc1nc(N)c2[nH]cnc2n1 (tested in a mixture with another compound)	-1%[15.4 µM]	1%[15.4 µM]	i	2%[11.4 µM]	4%[11.4 µM]	-5%[11.4 µM]
COc1cccc(CNc2ccc(N3CCCCC3)cc2)c1OC	1%	-1%	i	-5%	2µM*	25µM*
CN(C)c1ccc(C(=S)NCc2ccco2)cc1	1%	5%	i	-1%	25µM*	9%[2.29 µM]
CCOc1ccc(OCC(=O)c2c(O)c3ccccc3oc2=O)cc1	-2%	-2%	i	-9%	16µM*	?
N#C/C(=C\c1ccc(O)c(O)c1)C(=O)NCCc1ccccc1	-1%	-1%	i	-2%	6.3µM*	-24%
Cc1cc(O)c(-c2cc(O)c(C)cc2O)cc1O	-1%[15.4 µM]	1%[15.4 µM]	i	-9%[11.4 µM]	1.6µM*	?
COC(=O)NC(=S)Nc1ccc(Oc2ccc(Cl)cc2)c(Cl)c1	·	·	·	·	·	-20%
CC/C=C\C/C=C\C/C=C\CCCCCCCC(=O)O	1%	-3%	i	-9%	0.13µM*	14µM*!
O=C(Nc1nnc(COc2ccc(Cl)cc2)s1)c1cccs1	-1%	0%	i	-10%	16µM*	1%
O=c1cc(-c2cc(O)c(O)c(O)c2)oc2cc(O)cc(O)c12	0%	-1%	·	·	2.5µM*	13µM*
Cc1cc2cc(CNC(=O)c3cccs3)ccc2n1C	-10%	-2%	i	-10%	16µM*	·
SMILES	BRCT inh red	BRCT inh green	YjeE inh	Pol III holo inh	15-hLO inh	ALOX15B inhib
COC(=O)c1ccc(CSc2nc(C(F)(F)F)c3c(c2C#N)CCC3)o1	-2%	4%	i	-8%	20µM*	-12%
CC(C)(O)C(=O)O	1%	0%	i	-12%	-8%	12%
C=CC(C)(C)c1[nH]c2ccccc2c1C1=C(O)C(=O)C(c2c[nH]c3c(CC=C(C)C)cccc23)=C(O)C1=O	-6%	-6%	100µM*	1.3µM*	?	?
Cc1cc(=O)n2[nH]c(C)c(-c3ccccc3)c2n1	0%	-1%	i	0%	11%	-10%
Clc1ccc(NNc2ccnc3cc(Cl)ccc23)cc1	·	·	·	·	·	16µM*
O=C(O)CCc1ccc(-c2ccccc2)n1-c1cccc(O)c1	-2%	17%	i	2%	10µM*	2%[2.29 µM]
CC(=O)C1=C(C)NC(SCC(=O)c2cc(Cl)ccc2Cl)=C(C#N)C1c1ccco1 (stereo not drawn)	1%	5%	i	-15%	4µM*	-23%
Cc1ccc(-c2cc(C(=O)N3CCN(c4ccc(F)cc4)CC3)c3ccccc3n2)o1	·	·	·	·	·	13µM*
C=C[C@@](C)(O)CC[C@H]1[C@]2(C)CCCC(C)(C)[C@H]2CC[C@]1(C)O	·	·	i	-4%	·	·
CCN1CCCC1CNC(=O)c1ccc(Cc2nc3ccccc3[nH]2)cc1 (stereo not drawn)	0%	-2%	·	·	6%	·
O=C(O)c1ccc(Nc2ccnc3cc(Cl)ccc23)cc1O	2%[15.4 µM]	-2%[15.4 µM]	i	9%[11.4 µM]	9%[11.4 µM]	-5%[11.4 µM]
O=P(O)(CCP(=O)(O)c1ccccc1)c1ccccc1	1%[15.4 µM]	-2%[15.4 µM]	i	-6%[11.4 µM]	6%[11.4 µM]	2%[11.4 µM]
Nc1cc2c(nc3c4ccccc4c(N)cc3[n+]2-c2cccc3ccccc23)c2ccccc12 (tested in a mixture with another compound)	2%[15.4 µM]	-1%[15.4 µM]	?	-4%[11.4 µM]	-20%[11.4 µM]	?
COc1ccc(-n2c(Cc3cccn3C)nnc2SCC(=O)N2CCCc3ccccc32)cc1	0%	4%	i	-1%	13µM*	-9%
N#CC(C#N)=c1ccc2c(c1)N1C3=C(CCCC3)CC3CCCCC31N=2 (stereo not drawn)	-3%	-1%	i	4%	2%	-14%
Cn1ccnc1C(O)c1ccc(OCc2ccccc2)cc1 (stereo not drawn)	·	·	·	·	·	50%
CCCCCCCCCCCCCCCCCC(=O)OCC(C)O (stereo not drawn)	·	·	·	·	·	-3%[0.0915 µM]
O=C1c2ccccc2[C@@H]([C@@H]2c3ccccc3C(=O)c3cc(Br)ccc32)c2ccc(Br)cc21	0%[15.4 µM]	-1%[15.4 µM]	i	11%[11.4 µM]	-18%[11.4 µM]	1%[11.4 µM]
COC(=O)c1ccc(C)cc1	1%	-1%	i	-5%	-4%	-14%
CCCCNC(=O)CSc1nc2ccc(N3CCOCC3)cc2c(=O)n1CCc1ccccc1	-2%	-6%	i	-19%	25µM*	·
